Assay results: the supplement of paper PMC6555819

Columns and labels:
Test in all cases: PBM binding z-score (relative to random genomic background probes); higher = stronger binding; sequences stand for … in GC…GCGATTGACAGCGTAGAATGAAGG
[1] = system: PPARg:RXRa DBDmut IVT, anti-RXR (DBD mutation: RXRa K156A/R161A, NR concentration 270 nM, RXRa partner concentration 90 nM)
Method in brief: (§1)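 Custom Agilent 4×180K protein-binding microarrays carried double-stranded probes, each with a 34-nt variable region. These regions held direct-repeat seeds, single-nucleotide variants, half-site ablations and random human genomic background sequences. Ligand-free nuclear receptor dimers were incubated on the arrays for 1 h, antibodies against each partner (one per run) detected binding, and scanned fluorescence was regression-normalized. Binding z-scores take the random background probes as reference.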

[2] = system: PPARg:RXRa IVT, anti-PPARg (NR concentration 270 nM, RXRa partner concentration 90 nM)
Method in brief: as §1

[3] = system: PPARg DBDmut:RXRa IVT, anti-PPARg (DBD mutation: PPARg1 K132A/R137A, NR concentration 270 nM, RXRa partner concentration 90 nM)
Method in brief: as §1

[4] = system: PPARg DBDmut IVT, anti-PPARg (DBD mutation: PPARg1 K132A/R137A, NR concentration 270 nM)
Method in brief: as §1

[5] = system: PPARg homodimer (NR concentration 180 nM)
Method in brief: as §1

[6] = system: PXR:RXRa (NR concentration 270 nM, RXRa partner concentration 90 nM)
Method in brief: as §1

[7] = system: PXR homodimer (NR concentration 270 nM)
Method in brief: as §1

[8] = system: RARa:RXR (NR concentration 270 nM, RXRa partner concentration 90 nM)
Method in brief: as §1

[9] = system: RARa homodimer (NR concentration 270 nM)
Method in brief: as §1

[10] = system: RARb:RXRa (NR concentration 270 nM, RXRa partner concentration 90 nM)
Method in brief: as §1

ACTATTAGTTAAGACGAGGGCAACCGATAGGTTG
PBM binding z-score [1]: -0.356 | PBM binding z-score [2]: 0.422 | PBM binding z-score [3]: 0.81 | PBM binding z-score [4]: 0.924 | PBM binding z-score [5]: 0.44 | PBM binding z-score [6]: 0.642 | PBM binding z-score [7]: 0.645 | PBM binding z-score [8]: 0.641 | PBM binding z-score [9]: 1.02 | PBM binding z-score [10]: 0.967

AACTCTAGGTAAAGATAGTTCAGTGAATGCAAAT
PBM binding z-score [1]: 2.43 | PBM binding z-score [2]: 1.47 | PBM binding z-score [3]: 1.03 | PBM binding z-score [4]: 0.24 | PBM binding z-score [5]: 0.547 | PBM binding z-score [6]: 0.755 | PBM binding z-score [7]: 0.513 | PBM binding z-score [8]: 0.462 | PBM binding z-score [9]: 0.929 | PBM binding z-score [10]: 0.576

CGAACTAGGTCAGATCAGGACAGTGAAGGATGAT
PBM binding z-score [1]: 7.59 | PBM binding z-score [2]: 7.23 | PBM binding z-score [3]: 0.934 | PBM binding z-score [4]: 0.164 | PBM binding z-score [5]: 1.18 | PBM binding z-score [6]: 1.83 | PBM binding z-score [7]: 0.129 | PBM binding z-score [8]: 1.19 | PBM binding z-score [9]: -0.0983 | PBM binding z-score [10]: 3.17

CTAACTAGGTCAAAGGTCAAAGTCGAGCCAACCA
PBM binding z-score [1]: 9.01 | PBM binding z-score [2]: 9.15 | PBM binding z-score [3]: 2.95 | PBM binding z-score [4]: 1.6 | PBM binding z-score [5]: 4.42 | PBM binding z-score [6]: 7.03 | PBM binding z-score [7]: 1.84 | PBM binding z-score [8]: 8.76 | PBM binding z-score [9]: 2.8 | PBM binding z-score [10]: 5.8

TCATATAGGTACTACAGGTGAAAGTCGGCATCTA
PBM binding z-score [1]: 2.86 | PBM binding z-score [2]: 1.16 | PBM binding z-score [3]: 0.618 | PBM binding z-score [4]: 1.02 | PBM binding z-score [5]: 0.506 | PBM binding z-score [6]: 0.663 | PBM binding z-score [7]: 0.0757 | PBM binding z-score [8]: 0.847 | PBM binding z-score [9]: 0.606 | PBM binding z-score [10]: 0.472

ACTAGTTGGTCAGCTGAGGTCAGACACAATTCGG
PBM binding z-score [1]: 1.02 | PBM binding z-score [2]: 1.86 | PBM binding z-score [3]: 0.583 | PBM binding z-score [4]: 0.951 | PBM binding z-score [5]: 1.04 | PBM binding z-score [6]: 4.31 | PBM binding z-score [7]: 0.813 | PBM binding z-score [8]: 2.75 | PBM binding z-score [9]: 0.218 | PBM binding z-score [10]: 2.86

TGATATAGGTAATACAGGTGAAAGTCGGCATCTA
PBM binding z-score [1]: 4.32 | PBM binding z-score [2]: 4.45 | PBM binding z-score [3]: 1.57 | PBM binding z-score [4]: 1.13 | PBM binding z-score [5]: 1.38 | PBM binding z-score [6]: 0.409 | PBM binding z-score [7]: 0.476 | PBM binding z-score [8]: 0.69 | PBM binding z-score [9]: 0.77 | PBM binding z-score [10]: 0.624

GCGACTGGGGCAAAGCTGGTTACCATAAGGTTGG
PBM binding z-score [1]: 4.32 | PBM binding z-score [2]: 3.14 | PBM binding z-score [3]: -0.175 | PBM binding z-score [4]: -0.912 | PBM binding z-score [5]: -0.562 | PBM binding z-score [6]: -0.523 | PBM binding z-score [7]: -0.799 | PBM binding z-score [8]: -0.0421 | PBM binding z-score [9]: -0.562 | PBM binding z-score [10]: 0.598

CCTAGCAGGCCAATCAGGGTCACTCAAGGCTTGA
PBM binding z-score [1]: 1.3 | PBM binding z-score [2]: 1.7 | PBM binding z-score [3]: -0.834 | PBM binding z-score [4]: -1.49 | PBM binding z-score [5]: 0.893 | PBM binding z-score [6]: 4.07 | PBM binding z-score [7]: -0.258 | PBM binding z-score [8]: 3.42 | PBM binding z-score [9]: -0.49 | PBM binding z-score [10]: 2.36

AGTCAAAGTTCACTAGGTAACATAAGATTCAGCT
PBM binding z-score [1]: 2.79 | PBM binding z-score [2]: 5.27 | PBM binding z-score [3]: 1.65 | PBM binding z-score [4]: 1.65 | PBM binding z-score [5]: 3.16 | PBM binding z-score [6]: 4.33 | PBM binding z-score [7]: 3.16 | PBM binding z-score [8]: 2.97 | PBM binding z-score [9]: 2.25 | PBM binding z-score [10]: 4.79

ATCTCTAGGTAACAAGTTCAGTGCAAGAGAGGAC
PBM binding z-score [1]: 3.44 | PBM binding z-score [2]: 2.92 | PBM binding z-score [3]: 1.24 | PBM binding z-score [4]: 1.13 | PBM binding z-score [5]: 1.36 | PBM binding z-score [6]: 1.87 | PBM binding z-score [7]: 2.67 | PBM binding z-score [8]: 0.985 | PBM binding z-score [9]: 1.05 | PBM binding z-score [10]: 1.69

CCTGCTAGGTCAGGGTCAGCTAATCTACAGTATG
PBM binding z-score [1]: 3.18 | PBM binding z-score [2]: 3.55 | PBM binding z-score [3]: -0.395 | PBM binding z-score [4]: -0.875 | PBM binding z-score [5]: 0.967 | PBM binding z-score [6]: 2.73 | PBM binding z-score [7]: -0.26 | PBM binding z-score [8]: 3.48 | PBM binding z-score [9]: 0.175 | PBM binding z-score [10]: 4.42

CCAGACAGGTGAGCAGGTAACTCAGCCTCGATTA
PBM binding z-score [1]: 1.15 | PBM binding z-score [2]: 0.619 | PBM binding z-score [3]: -0.93 | PBM binding z-score [4]: -1.41 | PBM binding z-score [5]: 0.319 | PBM binding z-score [6]: -0.31 | PBM binding z-score [7]: 0.22 | PBM binding z-score [8]: -0.516 | PBM binding z-score [9]: 0.0182 | PBM binding z-score [10]: 0.568

ACAGCCAGGTGAGTGAAGGTAACTCAGCTGGACG
PBM binding z-score [1]: 0.411 | PBM binding z-score [2]: 0.424 | PBM binding z-score [3]: -0.718 | PBM binding z-score [4]: -0.566 | PBM binding z-score [5]: -0.774 | PBM binding z-score [6]: -0.607 | PBM binding z-score [7]: -0.722 | PBM binding z-score [8]: -0.11 | PBM binding z-score [9]: -0.431 | PBM binding z-score [10]: 0.179

CCAGACAGGTGAGAAGGTAACCCAGCCTCGATTA
PBM binding z-score [1]: 1.18 | PBM binding z-score [2]: 0.79 | PBM binding z-score [3]: -0.0117 | PBM binding z-score [4]: -0.618 | PBM binding z-score [5]: 0.918 | PBM binding z-score [6]: -0.0868 | PBM binding z-score [7]: 0.187 | PBM binding z-score [8]: 0.417 | PBM binding z-score [9]: 0.439 | PBM binding z-score [10]: 0.682

TCTTGTAGATCATCAGGAGGTTAAGAAAGATCGA
PBM binding z-score [1]: 1.49 | PBM binding z-score [2]: 0.887 | PBM binding z-score [3]: 1.1 | PBM binding z-score [4]: -0.169 | PBM binding z-score [5]: -0.101 | PBM binding z-score [6]: 0.787 | PBM binding z-score [7]: -0.453 | PBM binding z-score [8]: 0.957 | PBM binding z-score [9]: -0.298 | PBM binding z-score [10]: 0.52

TGAATGAGGTTAACGATCAGGGAACGTGGCGTCG
PBM binding z-score [1]: 2.53 | PBM binding z-score [2]: 2.98 | PBM binding z-score [3]: 0.909 | PBM binding z-score [4]: 0.129 | PBM binding z-score [5]: 0.132 | PBM binding z-score [6]: 0.809 | PBM binding z-score [7]: -0.38 | PBM binding z-score [8]: 2.15 | PBM binding z-score [9]: -0.0277 | PBM binding z-score [10]: 2.01

CAAACTACGTCACAGAGGTCAAAGTCCGTGCGTA
PBM binding z-score [1]: 0.625 | PBM binding z-score [2]: 2.48 | PBM binding z-score [3]: 1.33 | PBM binding z-score [4]: 0.372 | PBM binding z-score [5]: 2.66 | PBM binding z-score [6]: 5.74 | PBM binding z-score [7]: 2.1 | PBM binding z-score [8]: 5.74 | PBM binding z-score [9]: 1.25 | PBM binding z-score [10]: 3.98

CCTGCTAGGTCATGGTCCGCTAATCTACAGTATG
PBM binding z-score [1]: 4.12 | PBM binding z-score [2]: 3.6 | PBM binding z-score [3]: -0.11 | PBM binding z-score [4]: -0.235 | PBM binding z-score [5]: 0.575 | PBM binding z-score [6]: 1.29 | PBM binding z-score [7]: -0.433 | PBM binding z-score [8]: 2.09 | PBM binding z-score [9]: -0.439 | PBM binding z-score [10]: 3.88

CAAACTAGGGCACCGGAAGGTCAAAGTCCGCATG
PBM binding z-score [1]: 7.77 | PBM binding z-score [2]: 7.55 | PBM binding z-score [3]: 1.16 | PBM binding z-score [4]: 0.324 | PBM binding z-score [5]: 1.96 | PBM binding z-score [6]: 4.06 | PBM binding z-score [7]: 0.773 | PBM binding z-score [8]: 4.68 | PBM binding z-score [9]: 0.355 | PBM binding z-score [10]: 4.01

CGAACTAGGTCAGCCAGGACAGTGAATACATTGA
PBM binding z-score [1]: 7.76 | PBM binding z-score [2]: 7.73 | PBM binding z-score [3]: 1.49 | PBM binding z-score [4]: 0.655 | PBM binding z-score [5]: 1.34 | PBM binding z-score [6]: 0.744 | PBM binding z-score [7]: -0.0382 | PBM binding z-score [8]: 0.595 | PBM binding z-score [9]: 0.0532 | PBM binding z-score [10]: 3.45

CCAGACAGGTGAAAGGGAACTCAGTCTGGTACGC
PBM binding z-score [1]: 1.08 | PBM binding z-score [2]: 1.02 | PBM binding z-score [3]: 0.273 | PBM binding z-score [4]: -0.448 | PBM binding z-score [5]: 0.717 | PBM binding z-score [6]: -0.0959 | PBM binding z-score [7]: -0.23 | PBM binding z-score [8]: 0.13 | PBM binding z-score [9]: 0.262 | PBM binding z-score [10]: 0.537

ACTATTAGTTGAGACGAGGCCAACCGATAGGTTG
PBM binding z-score [1]: -0.553 | PBM binding z-score [2]: 0.338 | PBM binding z-score [3]: -0.0845 | PBM binding z-score [4]: 1.03 | PBM binding z-score [5]: 0.634 | PBM binding z-score [6]: 0.673 | PBM binding z-score [7]: 0.177 | PBM binding z-score [8]: 0.671 | PBM binding z-score [9]: 0.555 | PBM binding z-score [10]: 0.81

GCAGACAGGTGAAACGCAGCTAACTCAGGGTGGC
PBM binding z-score [1]: 0.771 | PBM binding z-score [2]: 0.278 | PBM binding z-score [3]: -1.29 | PBM binding z-score [4]: -0.6 | PBM binding z-score [5]: -1.08 | PBM binding z-score [6]: -0.921 | PBM binding z-score [7]: -0.971 | PBM binding z-score [8]: -0.616 | PBM binding z-score [9]: -1.12 | PBM binding z-score [10]: 0.0872
